{"source": "PubChem BioAssay", "note": "A number with no mark means an inactive call. Activity calls are given as the source filed them.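 How the source made its calls, unless noted: active means inhibition above 50%; inactive means the rest.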"}
{"assay": "antimalarial activity against Dd2 strain (AID 2302;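 active means growth inhibition above 50% at the single 2 µM test dose, taken to imply half-maximal potency below 2 µM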;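 further: 0% = DMSO untreated growth and 100% = chloroquine plus artemisinin killed control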)", "settings": "P. falciparum Dd2 in RBCs, LDH growth readout, 72 h; at 2 µM; stronger effect = higher value"}
{"smiles": "CC(Cc1ccc(CN(CC(N)=O)Cc2ccc(CC(C)NCCc3cccc(Cl)c3)cc2)cc1)NCCc1cccc(Cl)c1", "note": "(stereo not drawn)", "growth inhibition": "68% (active)"}
{"smiles": "CCC1CCCCN1S(=O)(=O)c1ccc(OC)c(N2CCN(C(=O)C(Cl)(Cl)Cl)CC2)c1", "note": "(stereo not drawn)", "growth inhibition": "29%"}
{"smiles": "Cc1cc2ncn(-c3ccnc(N4CCN(CCCN5CCCC5)CC4)n3)c2cc1C", "growth inhibition": "49%"}
{"assay": "HepG2 cytotoxicity, primary screen, cytotoxicity control for P. falciparum antimalarial project, cell-based, ATP luminescence (AID 2303);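 further: 0% = DMSO wells and 100% = digitonin-killed cells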", "settings": "HepG2 viability, 24-48 h, at 10 µM, stronger effect = higher value"}
{"smiles": "Cc1cc(-c2cccc(CNCCc3ccc(Cl)cc3)c2)cnc1N", "inhibition": "19%"}
{"smiles": "CCCCCCN1CCN(Cc2cccc(NC(=O)c3cccc(OCC)c3)c2)CC1", "inhibition": "65% (active)"}
{"smiles": "CCOc1ccc(Br)cc1/C=C/C(=O)Nc1ccc2c(c1)CN(C)CCC2", "inhibition": "18%"}
{"smiles": "O=C(CN1CCN(C(=O)c2ccco2)CC1)Nc1ccc(Br)cc1Cl", "inhibition": "10%"}
{"smiles": "FC(F)(F)c1ccc2nc(-c3ccc(-c4ccc(CNCC5CCCO5)cc4)cc3)[nH]c2c1", "note": "(stereo not drawn)", "inhibition": "33%"}
{"smiles": "CC[C@H](NC(=O)c1ccc(NC(=O)OC(C)(C)C)cc1)C(=O)N[C@@H](CO)C(=O)NCCCCc1ccccc1", "inhibition": "-6%"}
{"smiles": "Cc1cccc(C(=O)Nc2ccnc(N3CCC(N(C)Cc4cccc(O)c4)CC3)c2)c1", "inhibition": "7%"}
{"smiles": "CCCSc1nc2c(c(=O)n1CCc1ccccc1)C1(CCCC1)Cc1ccccc1-2", "inhibition": "46%"}
{"smiles": "COc1ccc2c(NN=Cc3cccnc3)ccnc2c1", "inhibition": "3%"}
{"smiles": "Cc1cc(N[C@@H](CC(C)C)C(=O)NCc2cccc(F)c2)nc(NCC2CCCCC2)n1", "inhibition": "3%"}
{"smiles": "CN1CCCN(Cc2ccc(-c3ccc(NC(=O)c4ccc(C#N)cc4)cc3)cc2)CC1", "inhibition": "30%"}
{"smiles": "O=C(N[C@@H](CC1CCCCC1)C(=O)NCCN1CCCC1)c1ccc(O)c(-c2ccc(Cl)c(Cl)c2)c1", "inhibition": "16%"}
{"smiles": "NC(N)=Nc1nc(-c2ccc(NC(=O)Nc3cccc(-c4csc(N=C(N)N)n4)c3)cc2)cs1", "inhibition": "-9%"}
{"smiles": "CC(C)COc1ccc(Cl)cc1Cc1ccc(-c2nc3c(cnc4ccccc43)[nH]2)o1", "inhibition": "21%"}
{"smiles": "CC1(C)N=C(N)N=C(N)N1OCc1cc(Cl)c(Cl)cc1CON1C(N)=NC(N)=NC1(C)C", "inhibition": "36%"}
{"smiles": "CN(C)CCNCc1cccc(-c2cccc(-c3nc4ccccc4[nH]3)c2)c1", "inhibition": "7%"}
{"smiles": "CCn1ccc2c(N3CCCS3(=O)=O)cc(C(=O)N[C@@H](Cc3ccccc3)[C@H](O)CNC3CCCCC3)cc21", "inhibition": "-1%"}
{"smiles": "CCCCCCN1CCN(Cc2cccc(NC(=O)c3cc4ccccc4s3)c2)CC1", "inhibition": "20%"}
{"smiles": "N#Cc1ccc2c(c1)CCN(CCC1CCC(NC(=O)c3cc4cccc([N+](=O)[O-])c4[nH]3)CC1)C2", "note": "(stereo not drawn)", "inhibition": "-4%"}
{"smiles": "O=C(Cn1c(CCc2cccc(F)c2F)cc(=O)c2cccnc21)N(CCCn1ccnc1)Cc1ccc(-c2ccc(C(F)(F)F)cc2)cc1", "inhibition": "38%"}
{"smiles": "O=C(Nc1cccc(OCCN2CCCC2)c1)Nc1ccc(Cl)c(Cl)c1", "inhibition": "3%"}
{"smiles": "Cc1ccc(Nc2nc(C)cc(Nc3cccc(NS(C)(=O)=O)c3)n2)cc1", "inhibition": "-3%"}
{"smiles": "Cc1cccc2c3c([nH]c12)C1(CCN(Cc2ccccc2)CC1)NC(C(=O)NCc1ccccc1)C3", "note": "(stereo not drawn)", "inhibition": "-4%"}
{"smiles": "OCCn1c(CNCCCNc2nc3ccccc3[nH]2)cc2c(Cl)cc(Cl)cc21", "inhibition": "29%"}
{"smiles": "CCOc1ccc2c(NN=Cc3cccc([N+](=O)[O-])c3)cc(C)nc2c1", "inhibition": "4%"}
{"smiles": "CCN(CC)CCN(CCCc1ccc(-c2ccc(C(F)(F)F)cc2)cc1)C(=O)Cn1c(CCc2cccc(F)c2F)nc(=O)c2c1CCC2", "inhibition": "38%"}
{"smiles": "Cc1cc(C(=O)Nc2nc(-c3ccccn3)nc3ccsc23)no1", "inhibition": "44%"}
{"smiles": "CCCN(CCC)CCCNc1ccc(C(=O)Nc2ccc(C)c(F)c2)cc1[N+](=O)[O-]", "inhibition": "33%"}
{"smiles": "CCN(CC)CCN(Cc1ccc(-c2ccc(C(F)(F)F)cc2)cc1)C(=O)Cn1cc(CCCc2cccc(F)c2F)c(=O)c2ccccc21", "inhibition": "13%"}
{"smiles": "O=C(Cc1ccc(NC(=O)c2ccc(O)c(-c3ccc(Cl)c(Cl)c3)c2)cc1)NCCc1ccc(Cl)c(Cl)c1", "inhibition": "-6%"}
{"smiles": "C=CCO[C@@H]1O[C@H](COC(c2ccccc2)(c2ccccc2)c2ccccc2)[C@@H](OC(C)=O)[C@H](OC(C)=O)[C@H]1NC(C)=O", "inhibition": "-1%"}
{"smiles": "CCOc1cc(NCCSCc2nc[nH]c2C)nc2ccccc12", "inhibition": "4%"}
{"smiles": "Cc1cc(C(=O)Nc2ccc(-c3nc4ccccc4[nH]3)cc2)ccc1[N+](=O)[O-]", "inhibition": "55% (active)"}
{"smiles": "Cc1ccc(C)c2sc(N(CCCn3ccnc3)C(=O)C=Cc3cccs3)nc12", "inhibition": "20%"}
{"smiles": "COc1cc(C=Cc2ccc3ccccc3n2)cc(Br)c1OCC(=O)N(C)C", "inhibition": "28%"}
{"smiles": "O=C(Nc1ccc(N2CCCCC2)c(Cl)c1)c1ccc(Br)o1", "inhibition": "-8%"}
{"smiles": "Cn1cnc(CCNC(=O)c2cccc(-c3cccc(-c4nc5ccc(C(F)(F)F)cc5[nH]4)c3)c2)c1", "inhibition": "37%"}
{"smiles": "CC(Cc1ccc(CN(CC(N)=O)Cc2ccc(CC(C)NCCc3cccc(Cl)c3)cc2)cc1)NCCc1cccc(Cl)c1", "note": "(stereo not drawn)", "inhibition": "26%"}
{"smiles": "CCC1CCCCN1S(=O)(=O)c1ccc(OC)c(N2CCN(C(=O)C(Cl)(Cl)Cl)CC2)c1", "note": "(stereo not drawn)", "inhibition": "9%"}
{"smiles": "Cc1cc2ncn(-c3ccnc(N4CCN(CCCN5CCCC5)CC4)n3)c2cc1C", "inhibition": "24%"}
